Out of some 410,000 compounds screened, about 7,200 (1.8%) were called active. Where a call stands in place of a potency, no number is given. Not shown: some 7% with an inconclusive outcome. Calls come from the whole dose curve; as a rule, active = well fitted activation curve with a large enough effect; inconclusive = small, poorly fitted or top-dose-only effect, or another doubt; inactive = no such curve, though single readings can be large or run the other way. Only a selection was taken, and actives are over-represented in it overall.
test: qHTS of TDP-43 Inhibitors; settings: TDP-43 expressing yeast growth rescue, BacTiter-Glo, 24 h; series mostly up to 46.1 µM; note: nearly all actives have a fitted effect of over 50% in size
Summary of the method: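 Luminescence from BacTiter-Glo reports growth of TDP-43-expressing yeast after 24 hr at 30 deg C with compound. Cells were raffinose-pregrown to mid-log, then seeded in galactose medium at OD600=0.02.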
Potency is the fitted concentration of half-maximal effect.

| SMILES | Potency | growth rescue (activation) |
| --- | --- | --- |
| Cc1nnc(-c2ccc(Oc3ccc(C)c(C)c3)c([N+](=O)[O-])c2)o1 | 20 µM (active) | – |
| CC1Cc2ccccc2N1C(=O)CSc1nnc(C2CC2)n1C (stereo not drawn) | – | 1.9% [at 9.22 µM] (inactive) |
| CCc1ccc(C2CC(=O)c3c([nH]c(C(=O)OCc4ccc(C)cc4)c3C)C2)cc1 (stereo not drawn) | inactive | – |
| CCC(=O)N1CCc2cc(S(=O)(=O)NC(Cc3ccccc3)C(=O)NCc3ccc(C)cc3)ccc21 (stereo not drawn) | inactive | – |
| CC(=O)c1ccc(NC(=O)CCc2nc(-c3ccc(C)cc3)no2)cc1 | inactive | – |
| N/C(=N\OC(=O)CCc1ccccc1)c1cccnc1 | inactive | – |
| Cc1ccc(Nc2nc(-c3ccc(O)cc3O)cs2)nc1 | 20 µM (active) | – |
| Cc1cc(NC(=O)C2CCC(CNS(=O)(=O)c3ccc(Br)s3)CC2)ccc1Br (stereo not drawn) | inactive | – |
| COc1ccc(OC)c(CCNC(=O)CCCn2c(=O)c3cccn3c3cccnc32)c1 | inactive | – |
| COc1ccccc1-c1noc(-c2ccc(NCc3ccccc3)c([N+](=O)[O-])c2)n1 | inactive | – |
| CCOC(=O)c1cc2c(ccn2C)n1CC(=O)N1CCC(C)CC1 | 35.5 µM (active) | – |
| CCc1ccc(S(=O)(=O)c2nnn3c2nc(NCc2ccccc2OC)c2cc(Cl)ccc23)cc1 | inactive | – |
| CC(C)c1ccc(NC(=O)c2ccc3c(O)c(S(=O)(=O)c4ccccc4)c(=O)[nH]c3c2)cc1 | inactive | – |
| CCOC(=O)c1c(NC(=O)Cc2coc3ccc(CC)cc23)sc2c1CCC2 | inactive | – |
| Cc1cc(C(=O)CCl)c(C)n1CC1COc2ccccc2O1 (stereo not drawn) | 20 µM (active) | – |
| CC(C)(C)c1ccc(S(=O)(=O)Nc2ccc(O)c(Sc3nc4ccccc4s3)c2)cc1 | inactive | – |
| CN1CCN(C(CNC(=O)c2ccccc2F)c2ccc3c(c2)OCO3)CC1 (stereo not drawn) | inactive | – |
| COc1ccccc1NC(=O)c1cc(S(=O)(=O)NCCc2ccccc2)ccc1F | inactive | – |
| CCOc1ccc(OCC)c(NC(=O)c2cc(C)nc3c2c(C)nn3-c2cccc(Cl)c2C)c1 | – | 19.8% [at 9.22 µM] (inactive) |
| COc1ccc(N2CCN(C(=O)CCSCc3ccccc3F)CC2)cc1 | inactive | – |
| Cc1cccc(N2CCN(S(=O)(=O)c3ccc4[nH]c5c(c4c3)CCCCC5)CC2)c1C | inactive | – |
| CCc1ccc2ncc3c(-c4ccc(C)cc4)nn(CC(=O)NCc4ccccc4)c3c2c1 | inactive | – |

| SMILES | Potency | growth rescue (activation) |
| --- | --- | --- |
| Cc1nc2sc(C(=O)c3ccccc3)c(N)c2c2c1CCCC2 | 22.4 µM (active) | – |
| CCOC(=O)CSc1nc2ccc(C)cc2n2cnnc12 | inactive | – |
| Cc1cccc(C)c1NC(=O)CNC(=O)c1c(C)nn(-c2ccccc2)c1C | inactive | – |
| O=C(COc1ccc(Cl)cc1)NCCSc1ccccc1 | 17.8 µM (active) | – |
| CCOC(=O)C1CCN(CCC(=O)Nc2cccc(C)c2)CC1 | inactive | – |
| Cc1ccc(CN2CC(N3CCC(Cc4ccccc4)CC3)CS2(=O)=O)cc1 (stereo not drawn) | inactive | – |
| CCCNC(=O)C1(C)CCN1C(=O)C1(c2ccccc2)CC1 (stereo not drawn) | inactive | – |
| COc1ccc(SCc2cc(=O)c3ccc(C)c(C)c3[nH]2)cc1 | inactive | – |
| Cc1ccc2nc(-c3ccc(O)cc3)c(Nc3ccc4c(c3)OCO4)n2c1 | inactive | – |
| C=CCn1c(-c2ccccc2OCC)n[nH]c1=S | inactive | – |
| Cc1cc(C)cc(NC(=O)CCCc2nc(-c3ccccc3Cl)no2)c1 | inactive | – |
| CC(=O)OC1=C(C(C)=O)N(Cc2ccccc2)S(=O)(=O)c2ccccc21 | 35.5 µM (active) | – |
| Oc1c(C(c2ccccc2Cl)N2CCOCC2)sc2nc(-c3ccco3)nn12 (stereo not drawn) | inactive | – |
| O=C(CSc1nnnn1-c1ccc(O)cc1)c1ccc(F)cc1 | inactive | – |
| Cc1ccccc1OCc1ccc(-c2nc(C#N)c(N3CCCCC3)o2)o1 | inactive | – |
| Cn1c(=O)c([N+](=O)[O-])c(Oc2ccccc2)c2ccccc21 | inactive | – |
| O=C(N/N=C\c1cc(Br)c(Br)o1)C1COc2ccccc2O1 (stereo not drawn) | 11.2 µM (active) | – |
| O=C(CSc1nccn1Cc1ccc(Cl)cc1)NCc1ccccc1 | – | 9.99% [at 9.22 µM] (inactive) |
| Cc1ccc2cccc(NC(=O)c3ccc(OC(C)C)cc3)c2n1 | 11.2 µM (active) | – |
| CCCN(CCC)CCNC(=O)c1ccc2c(c1)NC(=O)C(CS(=O)(=O)Cc1cccc(Br)c1)N2 (stereo not drawn) | inactive | – |
| COc1ccc(CNC(=O)CSc2n[nH]c(-c3ccc(F)cc3)n2)cc1 | inactive | – |
